Values joined by “and” are separate entries in the source; they are usually repeats but may differ in a detail not shown here. Equal values may be shown once. About 83,000 compounds went through this panel and 20% of them were active in at least one assay; those are over-represented in the sample as a whole.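 Values shown are percent growth following 48 h exposure of cells in 96-well plates to a single concentration of compound; below 10 was considered active.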 Active and inactive are the calls of the source.
Columns and labels:
Assay in all cases: NCI-60 one-dose screen, 48 h (100 = growth as untreated, 0 = no growth, -100 = all killed)
Settings in all cases: 10 µM unless noted
SK-MEL-2 melanoma = tested on: SK-MEL-2 melanoma
EKVX NSCLC = tested on: EKVX NSCLC
SN12C renal = tested on: SN12C renal
UO-31 renal = tested on: UO-31 renal
TK-10 renal = tested on: TK-10 renal
ACHN renal = tested on: ACHN renal
CAKI-1 renal = tested on: CAKI-1 renal
A498 renal = tested on: A498 renal
CCRF-CEM leukemia = tested on: CCRF-CEM leukemia
MOLT-4 leukemia = tested on: MOLT-4 leukemia

Structure (SMILES)	growth (SK-MEL-2 melanoma)	growth (EKVX NSCLC)	growth (SN12C renal)	growth (UO-31 renal)	growth (TK-10 renal)	growth (ACHN renal)	growth (CAKI-1 renal)	growth (A498 renal)	growth (CCRF-CEM leukemia)	growth (MOLT-4 leukemia)
COc1cc(-c2[nH]ncc2Nc2ccc(Cl)cc2)cc(OC)c1OC	112% (inactive)	45.4% (inactive)	89.9% (inactive)	42.9% (inactive)	67.8% (inactive)	78.9% (inactive)	-14.8% (active)	68.9% (inactive)	54.9% (inactive)	50.9% (inactive)
N=C(N)c1ccc(-c2ccc(-c3ccc(Cl)c(Cl)c3)s2)cc1	107% (inactive)	72.4% (inactive)	14.3% (inactive)	54% (inactive)	109% (inactive)	-62.7% (active)	-69% (active)	86.7% (inactive)	1.96% (active)	-14.9% (active)
COc1cccc(NC(=O)c2sc3nc(C)c(C(O)c4ccccc4)cc3c2N)c1 (stereo not given)	37.8% (inactive)	47.7% (inactive)	18.5% (inactive)	48% (inactive)	50.8% (inactive)	30.9% (inactive)	35.1% (inactive)	-0.498% (active)	14.3% (inactive)	11.8% (inactive)
O=c1oc2c(Br)cc(Br)cc2cc1-c1cc(-c2ccc(-c3cc(-c4cc5cc(Br)cc(Br)c5oc4=O)nc(-c4cc5cc(Br)cc(Br)c5oc4=O)c3)cc2)cc(-c2cc3cc(Br)cc(Br)c3oc2=O)n1	101% (inactive)	105% (inactive)	107% (inactive)	80.6% (inactive)	107% (inactive)	103% (inactive)	110% (inactive)	95.9% (inactive)	101% (inactive)	102% (inactive)
Cc1nc(-n2[nH]c(=O)ccc2=O)sc1N=Nc1ccccc1	108% (inactive)	96.5% (inactive)	97.7% (inactive)	84.1% (inactive)	121% (inactive)	99.5% (inactive)	91.5% (inactive)	105% (inactive)	100% (inactive)	99.4% (inactive)
COC(=O)/C=C1/SC(N2N=C(c3cccs3)CC2c2ccc(F)cc2)=NC1=O (stereo not given)	80.9% (inactive)	94% (inactive)	56% (inactive)	52.6% (inactive)	78.5% (inactive)	74.4% (inactive)	77% (inactive)	80.5% (inactive)	8.74% (active)	-3.67% (active)
COC(=O)c1nc(-c2ccc(C)cc2)oc1S(=O)(=O)c1ccc(Cl)cc1	102% (inactive)	108% (inactive)	83.6% (inactive)	75.1% (inactive)	93.5% (inactive)	80.4% (inactive)	95% (inactive)	113% (inactive)	-15.8% (active)	-21% (active)
O=C(NCc1cccnc1)/C(=C\c1ccc(Br)cc1)S(=O)(=O)c1ccccc1	-44% (active)	11.1% (inactive)	-30.2% (active)	10.7% (inactive)	-59.4% (active)	-15.3% (active)	-2.88% (active)	-20.4% (active)	25.2% (inactive)	64.1% (inactive)
Cc1ccc2nc3ccccc3c(NCc3ccc(Cl)cc3)c2c1	102% (inactive)	55.4% (inactive)	39.6% (inactive)	24.5% (inactive)	82.4% (inactive)	33.3% (inactive)	45.7% (inactive)	13% (inactive)	18.2% (inactive)	0.0972% (active)
Clc1ccc2c(NCCN3CCN(c4ccnc(N5CCCC5)n4)CC3)ccnc2c1	92.4% (inactive)	63% (inactive)	57.2% (inactive)	25.8% (inactive)	52.5% (inactive)	55.6% (inactive)	27.7% (inactive)	51.5% (inactive)	51.1% (inactive)	47.2% (inactive)
N#CC1=C(N)Oc2c(sc3c(Br)cccc23)C1c1ccccn1 (stereo not given)	2.4% (active)	53.4% (inactive)	43.9% (inactive)	46.7% (inactive)	64.6% (inactive)	47.3% (inactive)	87.4% (inactive)	37.9% (inactive)	22.1% (inactive)	28.9% (inactive)
Nn1c(-c2ccc(Cl)cc2)nc2c(-c3ccc(Cl)cc3)nc3ccc(Cl)cc3c2c1=O	73.3% (inactive)	6.86% (active)	-3.15% (active)	-24.9% (active)	0.823% (active)	4.66% (active)	14.7% (inactive)	21.3% (inactive)	-15.8% (active)	32.3% (inactive)
C=C1CC[C@@H]2[C@](C)(COC(C)=O)[C@H](OC(C)=O)CC[C@@]2(C)[C@@H]1CC(Nc1ccc(S(=O)(=O)Nc2nccs2)cc1)C1=CCOC1=O (stereo not given in full)	28.4% (inactive)	73.4% (inactive)	15.6% (inactive)	13.5% (inactive)	55% (inactive)	-46.6% (active)	55.9% (inactive)	85% (inactive)	-27.7% (active)	-4.45% (active)
COc1ccc(-c2ccccc2)cc1-c1c(Nc2cc(Cl)cc(Cl)c2O)c(=O)c1=O	-26.5% (active)	10.2% (inactive)	6.31% (active)	6.3% (active)	12.8% (inactive)	3.24% (active)	-12.6% (active)	-17.6% (active)	19.5% (inactive)	13.2% (inactive)
O=S(=O)(Nc1cc(Sc2cccc3cccnc23)c(O)c2ccccc12)c1ccc(F)cc1	1.64% (active)	37.1% (inactive)	-15% (active)	-11.2% (active)	17.1% (inactive)	0.351% (active)	11.9% (inactive)	70.4% (inactive)	5.42% (active)	-18.4% (active)
COc1ccccc1/C=C/C(=O)/C=C/c1ccccc1OC	2.6% (active) and 1.3% (active)	12.6% (inactive)	-27.2% (active) and -3.57% (active)	-89.9% (active) and -54.9% (active)	-11.8% (active) and 0.143% (active)	-62.5% (active) and -84.2% (active)	17.5% (inactive) and 4.88% (active)	-48.3% (active) and 22.8% (inactive)	15.5% (inactive) and 6.56% (active)	14.8% (inactive) and 12.1% (inactive)
COc1c(O)c(O)cc2c3c(oc12)CC(c1ccc2c(c1)OCO2)CC3=O (stereo not given)	69.6% (inactive)	65.2% (inactive)	82.2% (inactive)	44.7% (inactive)	101% (inactive)	29.7% (inactive)	72% (inactive)	97.9% (inactive)	56.7% (inactive)	43.5% (inactive)
CON1CCC[C@]2(C)[C@H]3CC[C@@H]4[C@H]5[C@@H](O)C(C)(C)CC[C@]5(CO)CC[C@@]4(C)[C@]3(C)CC[C@H]2C1(C)C	103% (inactive)	98.1% (inactive)	93.1% (inactive)	95.2% (inactive)	105% (inactive)	107% (inactive)	97.4% (inactive)	114% (inactive)	94.5% (inactive)	83.7% (inactive)
CCOC(=O)C(=Cc1ccc(C#N)cc1)C(=O)OCC	42.9% (inactive)	77.2% (inactive)	45.9% (inactive)	-33.9% (active)	-1.52% (active)	-64.7% (active)	48.6% (inactive)	82.3% (inactive)	2.95% (active)	10.6% (inactive)
Cc1c(C(=O)OCCCCOC(=O)c2c(C)n(C)c3scc[n+]23)[n+]2ccsc2n1C	106% (inactive)	95.6% (inactive)	90.8% (inactive)	78.9% (inactive)	114% (inactive)	97.2% (inactive)	101% (inactive)	156% (inactive)	96.4% (inactive)	94.9% (inactive)
N#C/C(=N\Nc1ccc(Cl)cc1)C(=O)Nc1cc(-c2ccccc2)nn1-c1ccccc1	10.5% (inactive)	24.4% (inactive)	0.137% (active)	47.1% (inactive)	28.6% (inactive)	33.9% (inactive)	21.5% (inactive)	3.5% (active)	15.3% (inactive)	26.1% (inactive)
[Cu+].[NH-][C@H]1C[N-]C(=O)[C@H]([C@H]2CCN=C(N)N2)[N-]C(=O)/C(=C\NC(N)=O)[N-]C(=O)[C@H](CNC(=O)C[C@@H](N)CCCN)[N-]C(=O)[C@H](CO)[N-]C1=O	108% (inactive)	109% (inactive)	103% (inactive)	86.8% (inactive)	98.1% (inactive)	108% (inactive)	87.8% (inactive)	85.7% (inactive)	99.9% (inactive)	102% (inactive)
CN1CCN(CCCN2c3ccccc3Sc3ccc(Cl)cc32)CC1	106% (inactive)	75% (inactive) and 77.4% (inactive)	64% (inactive) and 76.7% (inactive)	54.5% (inactive)	74.9% (inactive) and 85.8% (inactive)	62.9% (inactive) and 85.2% (inactive)	55.2% (inactive) and 60.7% (inactive)	82.2% (inactive) and 79.4% (inactive)	80.1% (inactive) and 75.9% (inactive)	70.3% (inactive) and 73.9% (inactive)
Cc1nonc1-c1ccc2c(c1)OCO2	113% (inactive) and 100% (inactive)	90% (inactive) and 104% (inactive)	109% (inactive) and 103% (inactive)	95.2% (inactive) and 96.6% (inactive)	105% (inactive) and 121% (inactive)	109% (inactive) and 107% (inactive)	82.2% (inactive) and 103% (inactive)	166% (inactive)	86.9% (inactive) and 94.1% (inactive)	94.8% (inactive)
